The source of these data is PubChem BioAssay (Tox21).

Inconclusive results are not listed. Calls of active or inactive are those of the source. The call rests on the fitted dose curve; in most records, active means well fitted inhibition curve with a large enough effect in the repeat runs; inconclusive means weak or mixed curves; inactive means flat fitted curve, though single readings scatter. Positions of bridges follow the written chain, without caps; N, C: chain ends. Non-standard residues stand in square brackets, D forms with d. Residues, ends and D or L forms follow the SMILES beside them. hArg = N=C(N)NCCCC[C@H](N)C(=O)O; Mpa = O=C(O)CCS
On the % scale 0 is the no-effect control and ±100 the full control effect.

This assay in a line: qHTS assay to identify small molecule HDAC inhibitors (AID 1259364). Further: top concentration of the series differs between compounds; nearly all actives have a fitted effect of over 45% in size. The conditions noted are these: HCT-116 HDAC-Glo I/II luminescence, 2 h; series mostly up to 92.4 µM; activity change, negative = inhibition: at the top concentration. An excerpt: U.S. Tox21 Program National Center for Advancing Translational Sciences [NCATS] NIH Chemical Genomics Center [NCGC] U.S. Environmental Protection Agency [EPA] National Institutes of Environmental Health Sciences [NIEHS] National Toxicology Program [NTP] U.S. Food and Drug Administration [FDA] Tox21 Assay Overview: Histone deacetylases (HDACs) are a group of epigenetic enzymes that regulate gene expression by histone deacetylation. HDACs are capable of introducing epigenetic modifications and such aberrations contribute to the onset and progression of several human diseases, thus making HDACs a popular therapeutic target. For identifying endogenous class I/II HDAC inhibitors a homogenous, luminogenic HDAC I/II cell based assay was used to measure the relative activity of class I and II HDACs from cells. Wild type HCT-116 cells were used to screen Tox21 libraries for identifying class I/II HDAC inhibitors.
Tox21 Assay Protocol Summary: HCT-116 cells were dispensed at 1,500 per well in 5uL of culture medium into white solid bottom 1536-well plates (Greiner Bio-One, Monroe, NC) using a Multidrop Combi (Thermo Scientific, Waltham, MA) dispenser. The assay plates were incubated at 37 C and 5% CO2 for an overnight, and then 23nL of compounds dissolved in DMSO and positive control were transferred using a Pintool station (Wako, San Diego, CA). The assay plates were incubated at 37C and 5% CO2 for 2hr. After compound treatment, 4uL of HDAC-Glo reagent (Promega Corporation, Madison, WI) was added to each well of the assay plates using Flying Reagent Dispenser (FRD, Aurora Discovery, San Diego, CA) and incubated the assay plates at room temperature for 30min. The luminescence signal was quantified using a ViewLux plate reader (Perkin Elmer, Shelton, CT).
In the case of `NC(=O)[C@@H]1CSSCCC(=O)N[C@@H](CCCCN=C(N)N)C(=O)NCC(=O)N[C@@H](CC(=O)O)C(=O)N[C@@H](Cc2c[nH]c3ccccc23)C(=O)N2CCC[C@H]2C(=O)N1` ([Mpa][hArg]GDWPC-NH2; disulfide 1-7), the “activity change, negative = inhibition” value was 5.99% [at 42.5 µM] (inactive). As for `[O-][n+]1cccc(/C(Cl)=N/OC[C@@H](O)CN2CCCCC2)c1`, the “activity change, negative = inhibition” value is -0.915% [at 42.5 µM] (inactive).

Take `CN1CCOC(c2ccccc2)c2ccccc2C1` (stereo not given): the “activity change, negative = inhibition” value is -2.27% [at 42.5 µM] (inactive). Turning to `CCC(=O)c1c(O)cc(O)cc1O`, the “activity change, negative = inhibition” value was 10.4% [at 42.5 µM] (inactive). `O=C1CCC(=O)N1Cl`: the “activity change, negative = inhibition” value was -5.73% (inactive).

Regarding `Cc1cc(-c2ccccc2)nnc1NCCN1CCOCC1`, the “activity change, negative = inhibition” value is 6.63% [at 42.5 µM] (inactive). With `Cc1c(Cl)cccc1Cl` the figure was 0.923% (inactive).

For the compound `CC(=O)CC(=O)OC(C)(C)C`, the “activity change, negative = inhibition” value was 0.609% (inactive). Regarding `CC1(C)[C@H]2CC[C@](C)(C2)[C@H]1O`, the “activity change, negative = inhibition” value was -2.97% (inactive). Then `COC(=O)c1ccccc1C(=O)O`, with -0.707% (inactive); and `CCN(CC)CCN`, with 0.112% [at 42.5 µM] (inactive). With `CN(C)CCCCl` the figure was -2.93% (inactive); with `Cc1c(C(=O)c2c[nH]n(C)c2=O)ccc(S(C)(=O)=O)c1C1=NOCC1`, -7.47% [at 42.5 µM] (inactive); with `[O]=[Mo](=[O])=[O]`, 3.49% [at 19 µM] (inactive).

For `C=C(C)[C@@H]1CC=C(C)C(=O)C1`, the “activity change, negative = inhibition” value was 2.95% (inactive). Then `CCC(C(=O)OCCN1CCOC(c2ccccc2)C1C)c1ccccc1` (stereo not given), with -0.172% [at 42.5 µM] (inactive). With `CNCCS(=O)(=O)O` the figure was 8.02% (inactive); with `CCC(C)OC(C)CC` (stereo not given), -2.27% (inactive). With `O=C(CCCl)NCCc1ccccc1` the figure was -2.83% [at 42.5 µM] (inactive); with `Cc1cc(C)c(C(=O)O)c(C)c1`, -0.119% (inactive). As for `CCC(=O)CC`, the “activity change, negative = inhibition” value was 2.94% (inactive). With `Cc1ncc([N+](=O)[O-])n1CC(C)O` (stereo not given) the figure was 4.93% [at 42.5 µM] (inactive). With `O=Cc1cc2ccccc2o1`, the “activity change, negative = inhibition” value was 4.12% (inactive). With `OC1(c2ccc(Cl)cc2)CCNCC1` the figure was 3.99% [at 42.5 µM] (inactive). As to `COP(=O)(O)OP(=O)(O)OC`, the “activity change, negative = inhibition” value was -4.16% (inactive). As for `Nc1nnnn1-c1ccccc1`, the “activity change, negative = inhibition” value was -0.983% [at 42.5 µM] (inactive). For `CCc1occc(=O)c1O`, the “activity change, negative = inhibition” value was -0.335% (inactive). With `C/C=C(\C)C(C)=O` the figure was 7.34% (inactive). Then `COCCc1ccccn1`, with 3.37% [at 42.5 µM] (inactive); and `O=[N+]([O-])c1c(Cl)cc(Cl)cc1Cl`, with 7.62% (inactive); and `CC(Oc1cc(Cl)ccc1Cl)C(=O)O` (stereo not given), with -0.397% (inactive). In the case of `O=C(NCN1CCOCC1)c1cnccn1`, the “activity change, negative = inhibition” value was 0.498% [at 42.5 µM] (inactive).

Turning to `Cc1ccccc1C(N)=O`, the “activity change, negative = inhibition” value is -3.5% (inactive). With `C/C(CC(C)C)=N\O` the figure was -1.23% (inactive); with `COc1cc(/C=C/C(N)=O)cc(OC)c1OC`, -0.676% [at 42.5 µM] (inactive).

`CC(=O)C(C)O` (stereo not given): the “activity change, negative = inhibition” value was -1.31% (inactive).

Regarding `COc1nc(N)nc2nc[nH]c12`, the “activity change, negative = inhibition” value is -1.79% (inactive). Then `CCCCCCCCCCCCCCCCCC#N`, with -1.38% (inactive). Take `CC(S)C(C)S` (stereo not given): the “activity change, negative = inhibition” value was 5.51% (inactive).

For `CC(=O)OC1CCCCC1C(C)(C)C` (stereo not given), the “activity change, negative = inhibition” value was 5.38% (inactive).
